Laboratory results from the supplement of paper PMC11732987, “Enantioselective OTUD7B fragment discovery through chemoproteomics screening and high-throughput optimisation” (Communications Chemistry, 2025).

Columns and labels:
Assay in all cases: log2 ratio of Biotin-Ahx-Ub-VS probe labelling (fragment/DMSO); higher = less target engagement (more negative = stronger competition), active = hit call of the paper (q ≤ 0.05, log2 ratio ≤ -1)
Conditions in all cases: compound concentration: 200 uM; treatment time: 3 h
USP9X = USP9X (UniProt Q93008)
Method in brief: (§1)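 HEK293T lysate (495 µg per sample, in Tris/CHAPS/IGEPAL buffer with protease inhibitors) was treated in triplicate with fragment at 200 µM or with DMSO for 3 h. It was then treated with Biotin-Ahx-Ub-VS (0.5 µM final) for 1 h. Labelled DUBs were NeutrAvidin-enriched, digested with LysC and trypsin, and run by diaPASEF LC-MS/MS. Spectronaut label-free quantities were global-median-normalised. Values are average log2 ratios fragment/DMSO by unpaired t-test, using proteins with ≥2 unique peptides.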

UniProt O00487 = target: UniProt O00487
Method in brief: as §1

UniProt O00507 = target: UniProt O00507
Method in brief: as §1

UniProt P51784 = target: UniProt P51784
Method in brief: as §1

UniProt Q5T2D3 = target: T1, UniProt Q5T2D3
T1 sequence (whole entry): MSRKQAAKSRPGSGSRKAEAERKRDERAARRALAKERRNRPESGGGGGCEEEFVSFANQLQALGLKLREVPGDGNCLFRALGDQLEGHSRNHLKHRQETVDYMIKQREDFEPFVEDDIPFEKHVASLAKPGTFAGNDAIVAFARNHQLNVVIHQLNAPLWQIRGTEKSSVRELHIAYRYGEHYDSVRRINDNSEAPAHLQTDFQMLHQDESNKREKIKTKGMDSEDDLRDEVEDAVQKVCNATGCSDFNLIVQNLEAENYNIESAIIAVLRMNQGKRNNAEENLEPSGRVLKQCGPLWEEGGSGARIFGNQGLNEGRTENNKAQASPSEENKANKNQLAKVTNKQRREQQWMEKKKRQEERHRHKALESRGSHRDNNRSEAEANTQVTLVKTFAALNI
Method in brief: as §1

UniProt Q8TE49 = target: T2, UniProt Q8TE49
T2 sequence (whole entry): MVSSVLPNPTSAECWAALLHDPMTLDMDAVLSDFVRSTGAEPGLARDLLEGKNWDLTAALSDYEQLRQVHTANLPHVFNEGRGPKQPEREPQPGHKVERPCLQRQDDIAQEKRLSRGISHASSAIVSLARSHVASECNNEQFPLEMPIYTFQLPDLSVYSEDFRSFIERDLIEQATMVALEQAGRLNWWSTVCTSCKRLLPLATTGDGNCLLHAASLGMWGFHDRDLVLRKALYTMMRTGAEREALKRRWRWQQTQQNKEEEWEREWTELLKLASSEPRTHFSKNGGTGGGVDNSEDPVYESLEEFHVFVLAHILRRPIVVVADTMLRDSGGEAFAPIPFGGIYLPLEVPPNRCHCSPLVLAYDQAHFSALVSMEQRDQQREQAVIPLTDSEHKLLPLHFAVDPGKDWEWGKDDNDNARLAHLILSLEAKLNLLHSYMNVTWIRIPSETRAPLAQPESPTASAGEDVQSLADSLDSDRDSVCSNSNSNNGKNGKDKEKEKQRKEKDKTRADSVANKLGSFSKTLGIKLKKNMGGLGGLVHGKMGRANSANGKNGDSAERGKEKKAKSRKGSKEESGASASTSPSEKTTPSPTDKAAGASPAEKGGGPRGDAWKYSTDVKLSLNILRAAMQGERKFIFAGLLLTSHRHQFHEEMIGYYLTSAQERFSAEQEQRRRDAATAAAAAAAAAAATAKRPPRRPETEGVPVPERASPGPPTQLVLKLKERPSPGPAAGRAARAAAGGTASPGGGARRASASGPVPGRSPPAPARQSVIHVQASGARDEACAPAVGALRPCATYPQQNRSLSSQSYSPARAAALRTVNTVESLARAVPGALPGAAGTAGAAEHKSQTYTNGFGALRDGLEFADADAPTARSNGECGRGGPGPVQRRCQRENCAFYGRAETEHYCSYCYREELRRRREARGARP
Method in brief: as §1

UniProt Q9P2H5 = target: T3, UniProt Q9P2H5
T3 sequence (whole entry): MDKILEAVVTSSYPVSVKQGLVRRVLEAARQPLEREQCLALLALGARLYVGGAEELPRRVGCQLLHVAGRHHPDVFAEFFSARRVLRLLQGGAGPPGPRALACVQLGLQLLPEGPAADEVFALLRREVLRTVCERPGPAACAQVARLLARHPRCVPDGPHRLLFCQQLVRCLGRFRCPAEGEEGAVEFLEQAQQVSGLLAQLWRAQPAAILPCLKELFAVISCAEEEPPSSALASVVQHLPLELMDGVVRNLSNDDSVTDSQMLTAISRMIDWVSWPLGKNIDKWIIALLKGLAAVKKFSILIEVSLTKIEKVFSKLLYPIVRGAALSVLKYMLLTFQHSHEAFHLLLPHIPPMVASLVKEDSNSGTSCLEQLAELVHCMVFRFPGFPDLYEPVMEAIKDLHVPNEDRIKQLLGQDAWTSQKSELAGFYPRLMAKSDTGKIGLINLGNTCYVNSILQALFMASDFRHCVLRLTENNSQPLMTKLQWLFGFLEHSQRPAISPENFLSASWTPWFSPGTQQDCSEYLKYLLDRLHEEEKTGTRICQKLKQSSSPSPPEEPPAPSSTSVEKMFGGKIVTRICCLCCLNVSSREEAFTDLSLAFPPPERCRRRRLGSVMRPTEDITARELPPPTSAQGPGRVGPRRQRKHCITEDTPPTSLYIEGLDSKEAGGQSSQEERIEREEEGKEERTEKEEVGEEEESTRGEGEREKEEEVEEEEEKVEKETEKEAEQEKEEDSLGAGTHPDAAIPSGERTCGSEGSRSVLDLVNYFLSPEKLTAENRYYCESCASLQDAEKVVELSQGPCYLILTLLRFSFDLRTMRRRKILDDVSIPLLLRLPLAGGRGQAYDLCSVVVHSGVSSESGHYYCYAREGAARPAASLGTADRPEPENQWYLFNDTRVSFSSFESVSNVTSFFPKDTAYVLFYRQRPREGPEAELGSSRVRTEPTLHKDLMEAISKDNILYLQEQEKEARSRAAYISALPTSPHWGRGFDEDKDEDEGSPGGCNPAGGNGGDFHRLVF
Method in brief: as §1

UniProt Q9UGI0 = target: T4, UniProt Q9UGI0
T4 sequence (whole entry): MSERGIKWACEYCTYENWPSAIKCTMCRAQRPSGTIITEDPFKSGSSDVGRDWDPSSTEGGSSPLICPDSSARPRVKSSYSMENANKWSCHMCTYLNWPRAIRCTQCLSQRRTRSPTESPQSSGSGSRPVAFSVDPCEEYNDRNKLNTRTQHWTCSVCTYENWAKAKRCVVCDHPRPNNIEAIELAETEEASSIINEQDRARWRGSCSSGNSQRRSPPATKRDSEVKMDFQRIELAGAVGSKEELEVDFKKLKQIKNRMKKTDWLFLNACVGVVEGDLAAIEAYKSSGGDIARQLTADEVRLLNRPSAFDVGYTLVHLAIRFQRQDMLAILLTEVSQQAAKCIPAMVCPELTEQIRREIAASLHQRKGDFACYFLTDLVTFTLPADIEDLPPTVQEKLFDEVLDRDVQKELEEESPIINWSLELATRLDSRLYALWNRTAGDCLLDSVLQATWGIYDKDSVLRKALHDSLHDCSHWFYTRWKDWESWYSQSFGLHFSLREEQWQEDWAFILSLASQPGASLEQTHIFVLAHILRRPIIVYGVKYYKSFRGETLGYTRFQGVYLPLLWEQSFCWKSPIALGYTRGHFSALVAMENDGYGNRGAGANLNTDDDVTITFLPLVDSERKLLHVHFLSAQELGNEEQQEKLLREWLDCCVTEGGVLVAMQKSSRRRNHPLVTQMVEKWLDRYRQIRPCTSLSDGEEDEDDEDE
Method in brief: as §1

YOD1 = target: T5, YOD1 (UniProt Q5VVQ6)
T5 sequence (whole entry): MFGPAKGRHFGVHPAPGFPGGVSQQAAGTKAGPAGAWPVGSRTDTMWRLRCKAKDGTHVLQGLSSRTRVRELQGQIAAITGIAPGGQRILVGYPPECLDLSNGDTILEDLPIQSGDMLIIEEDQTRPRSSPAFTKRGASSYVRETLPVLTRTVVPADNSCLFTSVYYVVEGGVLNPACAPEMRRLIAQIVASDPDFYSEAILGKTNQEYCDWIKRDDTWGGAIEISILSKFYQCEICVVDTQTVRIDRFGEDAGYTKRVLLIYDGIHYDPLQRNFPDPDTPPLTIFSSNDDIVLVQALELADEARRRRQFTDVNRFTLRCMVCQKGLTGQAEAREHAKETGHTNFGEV
Method in brief: as §1

Measured: log2 ratio of Biotin-Ahx-Ub-VS probe labelling

Sequence of UniProt O00487 (O00487 whole entry): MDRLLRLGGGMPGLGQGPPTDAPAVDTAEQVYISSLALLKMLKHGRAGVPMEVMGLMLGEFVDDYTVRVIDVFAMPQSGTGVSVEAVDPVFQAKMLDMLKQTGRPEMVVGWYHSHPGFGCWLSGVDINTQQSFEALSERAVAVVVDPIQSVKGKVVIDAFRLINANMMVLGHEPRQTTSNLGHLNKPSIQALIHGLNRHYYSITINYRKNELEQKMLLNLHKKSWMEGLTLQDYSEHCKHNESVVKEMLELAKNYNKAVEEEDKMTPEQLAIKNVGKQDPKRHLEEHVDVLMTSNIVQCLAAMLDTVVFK
Sequence of USP9X (Q93008 whole entry, the tested form may be a part): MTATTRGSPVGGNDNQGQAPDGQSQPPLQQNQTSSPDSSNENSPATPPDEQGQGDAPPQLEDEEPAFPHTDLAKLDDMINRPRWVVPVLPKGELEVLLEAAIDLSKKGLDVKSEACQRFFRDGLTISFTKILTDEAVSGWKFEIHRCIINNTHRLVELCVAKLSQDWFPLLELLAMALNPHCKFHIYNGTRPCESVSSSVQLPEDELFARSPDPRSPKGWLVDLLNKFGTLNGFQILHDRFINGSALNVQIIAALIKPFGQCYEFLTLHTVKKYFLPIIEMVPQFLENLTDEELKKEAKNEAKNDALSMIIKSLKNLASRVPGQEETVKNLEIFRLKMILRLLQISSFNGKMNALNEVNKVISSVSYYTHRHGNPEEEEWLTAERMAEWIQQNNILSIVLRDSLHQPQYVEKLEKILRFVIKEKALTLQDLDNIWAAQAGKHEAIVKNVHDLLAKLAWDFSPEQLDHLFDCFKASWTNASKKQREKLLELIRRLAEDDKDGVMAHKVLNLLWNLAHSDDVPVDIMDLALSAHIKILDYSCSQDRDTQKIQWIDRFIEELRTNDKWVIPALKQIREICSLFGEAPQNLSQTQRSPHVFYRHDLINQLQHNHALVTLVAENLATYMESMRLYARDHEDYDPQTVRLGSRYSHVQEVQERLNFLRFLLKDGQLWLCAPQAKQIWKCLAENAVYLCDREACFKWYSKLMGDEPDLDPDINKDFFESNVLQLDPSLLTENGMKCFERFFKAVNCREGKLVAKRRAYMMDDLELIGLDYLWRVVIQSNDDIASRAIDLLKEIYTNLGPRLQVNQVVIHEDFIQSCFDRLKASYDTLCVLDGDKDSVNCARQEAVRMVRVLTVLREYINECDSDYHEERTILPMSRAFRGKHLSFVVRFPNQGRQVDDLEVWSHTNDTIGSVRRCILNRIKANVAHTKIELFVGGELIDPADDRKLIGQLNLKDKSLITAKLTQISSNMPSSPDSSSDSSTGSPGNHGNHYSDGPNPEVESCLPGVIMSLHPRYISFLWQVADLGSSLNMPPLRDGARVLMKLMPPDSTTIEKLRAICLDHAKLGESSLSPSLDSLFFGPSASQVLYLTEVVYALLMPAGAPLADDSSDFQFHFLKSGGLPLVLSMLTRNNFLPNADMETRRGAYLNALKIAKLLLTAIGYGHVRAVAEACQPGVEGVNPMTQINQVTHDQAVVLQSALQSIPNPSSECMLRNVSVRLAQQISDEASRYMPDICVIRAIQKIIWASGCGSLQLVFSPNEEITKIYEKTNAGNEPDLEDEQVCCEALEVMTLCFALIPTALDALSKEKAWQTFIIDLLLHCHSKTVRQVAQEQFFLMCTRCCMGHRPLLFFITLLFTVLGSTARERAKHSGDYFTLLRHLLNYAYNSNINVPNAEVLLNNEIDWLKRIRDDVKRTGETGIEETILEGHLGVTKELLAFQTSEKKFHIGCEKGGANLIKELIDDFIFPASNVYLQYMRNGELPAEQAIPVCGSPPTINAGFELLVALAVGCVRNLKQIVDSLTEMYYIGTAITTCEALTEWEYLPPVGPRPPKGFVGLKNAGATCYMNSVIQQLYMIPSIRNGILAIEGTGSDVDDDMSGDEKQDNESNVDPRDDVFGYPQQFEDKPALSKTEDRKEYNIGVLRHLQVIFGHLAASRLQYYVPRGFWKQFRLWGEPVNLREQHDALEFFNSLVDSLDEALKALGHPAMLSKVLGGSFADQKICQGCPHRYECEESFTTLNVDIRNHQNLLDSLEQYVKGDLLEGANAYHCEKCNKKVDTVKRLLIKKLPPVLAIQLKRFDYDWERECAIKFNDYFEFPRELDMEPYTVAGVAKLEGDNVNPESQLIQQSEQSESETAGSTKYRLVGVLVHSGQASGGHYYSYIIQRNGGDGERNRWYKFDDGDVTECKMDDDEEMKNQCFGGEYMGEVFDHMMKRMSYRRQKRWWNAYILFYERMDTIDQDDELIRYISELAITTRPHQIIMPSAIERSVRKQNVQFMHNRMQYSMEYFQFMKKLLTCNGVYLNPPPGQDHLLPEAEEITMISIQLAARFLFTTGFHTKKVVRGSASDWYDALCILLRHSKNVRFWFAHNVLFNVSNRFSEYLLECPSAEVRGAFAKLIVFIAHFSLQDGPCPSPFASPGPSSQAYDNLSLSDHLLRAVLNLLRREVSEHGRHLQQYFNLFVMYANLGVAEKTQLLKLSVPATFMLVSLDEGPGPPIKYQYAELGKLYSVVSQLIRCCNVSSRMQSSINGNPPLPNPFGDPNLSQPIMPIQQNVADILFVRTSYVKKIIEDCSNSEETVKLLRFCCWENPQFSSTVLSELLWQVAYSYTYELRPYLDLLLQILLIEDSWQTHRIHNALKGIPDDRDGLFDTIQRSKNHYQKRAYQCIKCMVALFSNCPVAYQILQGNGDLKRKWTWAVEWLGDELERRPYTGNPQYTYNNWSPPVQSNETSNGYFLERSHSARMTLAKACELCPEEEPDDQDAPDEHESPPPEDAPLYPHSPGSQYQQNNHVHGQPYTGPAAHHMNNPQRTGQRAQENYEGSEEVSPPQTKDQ
Sequence of UniProt P51784 (P51784 whole entry): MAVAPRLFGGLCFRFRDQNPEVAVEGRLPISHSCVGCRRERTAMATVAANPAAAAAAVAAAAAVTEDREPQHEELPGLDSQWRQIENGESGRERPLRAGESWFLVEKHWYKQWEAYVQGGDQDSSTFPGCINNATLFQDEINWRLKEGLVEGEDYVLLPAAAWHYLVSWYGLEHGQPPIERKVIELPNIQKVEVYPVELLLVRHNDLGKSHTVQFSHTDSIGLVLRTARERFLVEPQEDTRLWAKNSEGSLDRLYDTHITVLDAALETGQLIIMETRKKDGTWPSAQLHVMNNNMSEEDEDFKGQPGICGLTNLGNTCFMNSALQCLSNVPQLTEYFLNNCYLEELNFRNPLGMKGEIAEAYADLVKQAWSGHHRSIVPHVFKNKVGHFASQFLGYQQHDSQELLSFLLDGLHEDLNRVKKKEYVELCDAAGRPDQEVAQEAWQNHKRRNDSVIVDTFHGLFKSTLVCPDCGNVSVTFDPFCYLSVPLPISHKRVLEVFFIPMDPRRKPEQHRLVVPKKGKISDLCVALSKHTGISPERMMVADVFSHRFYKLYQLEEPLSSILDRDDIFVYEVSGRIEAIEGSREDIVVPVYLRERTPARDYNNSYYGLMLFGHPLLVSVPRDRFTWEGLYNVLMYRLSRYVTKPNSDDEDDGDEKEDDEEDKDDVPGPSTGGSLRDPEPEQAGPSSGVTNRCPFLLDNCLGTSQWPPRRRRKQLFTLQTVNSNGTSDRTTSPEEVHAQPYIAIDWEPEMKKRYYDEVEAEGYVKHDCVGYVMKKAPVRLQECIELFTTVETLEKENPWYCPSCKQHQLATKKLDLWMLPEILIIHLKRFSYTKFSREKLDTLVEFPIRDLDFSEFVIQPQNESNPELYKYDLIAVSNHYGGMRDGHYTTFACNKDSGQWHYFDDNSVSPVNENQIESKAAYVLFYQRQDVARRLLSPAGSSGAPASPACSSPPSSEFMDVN

Cc1ccc(C)c(NC(=O)CCl)c1
inactive: USP9X -0.374 | UniProt O00487 -0.102 | UniProt O00507 -0.612 | UniProt P51784 -0.335 | UniProt Q5T2D3 -0.41 | UniProt Q8TE49 -0.57 | UniProt Q9P2H5 -0.295 | UniProt Q9UGI0 -0.449 | YOD1 -0.599
